Assay outcomes (PubChem)
CtBP-E1A blk = CtBP/E1A binding inhibition. AlphaScreen GST-E1A/His-CtBP binding, 1536-well; stronger effect = lower value. activity change, % (test concentration not listed). actives 0.49% (n = 340,000)
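Protein mix (5X: 125 nM each GST-E1A, His-CtBP) was incubated with pinned compound 2 h at 37 deg C in dark, in 50 mM Tris pH 8.0 buffer with 300 mM NaCl. Glutathione donor and nickel acceptor beads followed; AlphaScreen signal read after 1 h.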
PI5P4K alpha inh = inhibitors of human PI5P4K alpha | P48426 | actives 1.2% (n = 330,000) | AID 652105 | PI5P4Kalpha enzyme, ADP-Glo luminescence, 60 min; stronger effect = lower value | max response, %; active = max response of -50% or lower; inconclusive = between -30% and -50%; inactive = -30% or higher; note: value at the top dose of about 77 µM
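ADP-Glo luminescence end-point read after a 60 min room-temperature kinase reaction of PI5P4Kalpha plus substrate, initiated with ATP at 5 microM final. Buffer: 0.038 M HEPES pH 7.4, EGTA, 0.1% CHAPS, 5% DMSO.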
pAkt inh = blocks phosphorylation of Akt; Neuro2A IGF-stimulated pAkt S473 HTRF, 20 min; stronger effect = lower value; activity change, % for hits at 50 µM; actives 0.32% (n = 360,000); in the data active = activity change below about -80%; inconclusive = mostly about -51% to -80%
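Single-point screen (50 µM final compound) in Neuro2A cells stimulated 20 min with 6 nM IGF at 37 deg C. After lysis, Ser473-phosphorylated Akt read by HTRF (ex 330 nm, em 615/665 nm) as the 665/615 ratio.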
PI4K2A block = blocks human PI4K2A kinase activity; AID 1346378; Q9BTU6; actives 0.13% (n = 420,000); purified PI4K2A, ADP-Glo luminescence, 1 h; stronger effect = lower value; activity change, negative = inhibition, % at 76.9 µM; in the data active = activity change below about -50%; inconclusive = mostly about -30% to -49%;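 note: -100% = wells without enzyme as full effect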
Target sequence (Q9BTU6 whole entry, looked up): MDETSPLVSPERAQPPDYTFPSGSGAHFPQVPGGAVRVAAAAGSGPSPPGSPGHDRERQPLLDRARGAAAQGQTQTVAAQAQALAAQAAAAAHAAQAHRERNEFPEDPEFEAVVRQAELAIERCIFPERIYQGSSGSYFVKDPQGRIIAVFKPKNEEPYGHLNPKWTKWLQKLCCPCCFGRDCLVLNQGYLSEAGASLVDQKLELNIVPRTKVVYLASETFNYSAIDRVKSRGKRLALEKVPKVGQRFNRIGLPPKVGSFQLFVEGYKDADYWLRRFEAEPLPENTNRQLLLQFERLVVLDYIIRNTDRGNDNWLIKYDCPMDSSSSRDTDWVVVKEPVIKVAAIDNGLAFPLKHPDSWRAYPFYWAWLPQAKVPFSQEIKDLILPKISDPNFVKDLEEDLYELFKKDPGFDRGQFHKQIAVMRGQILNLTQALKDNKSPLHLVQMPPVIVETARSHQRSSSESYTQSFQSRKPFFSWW
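ADP-Glo luminescence measured ADP generated by PI4K2A enzyme (4 ug/mL before mixing) with 1.2 mM PI substrate (pre-mix) and 300 microM ATP (pre-mix). Tris pH7.5 buffer with MgCl2, Triton X-100; 1 h reaction at ambient temperature.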
Six1-Eya2 blk = Six1/Eya2 interaction inhibition. AID 651725. AlphaScreen GST-Six1/His-Eya2 binding, biochemical; stronger effect = lower value. actives 0.56% (n = 360,000). Q15475+O00167. activity change, % (concentration not given with the values)
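Six1/Eya2 binding was read as AlphaScreen signal after compounds were pinned into GST-Six1 plus His-tagged Eya2 (5X stock 250/500 nM) in pH 8.0 Tris/NaCl/TCEP buffer, beads added, then incubated 1 h, 37 C, dark.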
The depositor's hits bear a star; i = inactive; ? = inconclusive; · = not tested or not shown; ! = a repeat was not active. The list is not random: actives were taken first. Their share in the collection is about 1.8%. Cut-off read from the data, not from the text of the source, unless noted: active = activity change below about -65%; inconclusive = mostly about -30% to -63%; inactive = weaker than that. Unless noted, % is set by controls: 0 for no effect and ±100 for the full control effect.

SMILES	CtBP-E1A blk	PI5P4K alpha inh	pAkt inh	PI4K2A block	Six1-Eya2 blk
CCC1(CC)NC(=O)N(CC(=O)Nc2sc3c(c2C(N)=O)CCC3)C1=O	-12	-70*	i	?	-28
O=C(NCC1CCS(=O)(=O)C1)NCC1CCS(=O)(=O)C1 (stereo unspecified)	3	·	·	-2	5
O=C(Nc1nc2ncccn2c1-c1ccc(F)c(F)c1)c1ccc(F)cc1	·	·	·	-5	·
NC(=O)c1cc[n+](CC2=C(C(=O)O)N3C(=O)[C@@H](NC(=O)C(c4ccccc4)S(=O)(=O)[O-])[C@H]3SC2)cc1 (stereo partly specified)	-7	-97*	i	?	?
CCOC(=O)c1c(C)[nH]c(C(=O)N/N=C\c2ccccc2O)c1C	-8	-2	i	2	-65*
O=C(Nc1ccc(N2CCOCC2)cc1)c1ccncc1	8	8	i	-7	8
O=C(N/C(C(=O)N1CCOCC1)=C(\Sc1ncccn1)c1ccccc1)c1ccccc1	4	11	i	31	3
Cc1ccc(-c2nc3ccccc3o2)cc1NC(=S)NC(=O)/C=C/c1ccco1	-1	?	i	6	-3
OCCNCc1ccc(-c2ccccc2)cc1	-23	3	i	-4	11
COc1ccc(-c2nsc(SCC(=O)Nc3cc(C)on3)n2)cc1	1	-17	-81%*	-8	5
COc1ccc(CNC(=O)NC2CCCCC2)cc1	7	·	i	0	3
O=C1Nc2ccccc2SC(c2ccccc2)C1O (stereo unspecified)	-3	-82*	i	-13	-21
CCn1c(SCC(=O)NC(=O)NCc2ccco2)nnc1-c1cccs1	-1	-20	i	-4	-2
COc1ccc(NS(=O)(=O)c2ccc(N)c(C(=O)O)c2)cc1	3	6	-115%*	10	-1
COc1ccc(-c2nc3ccccc3c(=O)o2)cc1OC	?	-15	-119%*	-3	-28
CC(C)N1CCC(N2CCN(Cc3cccc4nonc34)CC2CCO)CC1 (stereo unspecified)	4	3	i	1	-4
CC(C)c1ccc(/C=N/n2c(-c3ccccc3)n[nH]c2=S)cc1	·	20	i	-1	1
CCSc1nnc(Nc2ccc(C)cc2)s1	-2	·	i	-7	0
C(=N\Nc1nn2cnnc2c2ccccc12)/c1ccco1	-3	-15	i	-19	-72*
C#CCSc1nc(N)c2c(n1)OC(N)=C(C#N)C2c1cccnc1 (stereo unspecified)	34	-1	i	-3	-3
COC(=O)CCCC(=O)N(C)CC1CCCN(CCc2ccccc2C)C1 (stereo unspecified)	0	-1	i	-9	-5
COC(=O)c1cccc(-c2ccc(C(c3c(C)[nH][nH]c3=O)c3c(C)[nH][nH]c3=O)o2)c1	-9	?	i	?	-4
c1ccc(CSc2ccc(-c3ccccn3)nn2)cc1	?	-17	i	-5	-91*
O=C1NC(=Nc2cccnc2)S/C1=C\c1cccc(F)c1	3	-26	i	0	4
CCOc1nc(C)ccc1-c1noc(C)n1	-10	·	-110%*	11	-2
SMILES	CtBP-E1A blk	PI5P4K alpha inh	pAkt inh	PI4K2A block	Six1-Eya2 blk
CC1CN(C(=O)CSc2nnc(-c3ccncc3)n2-c2ccccc2)CC(C)O1 (stereo unspecified)	-7	·	i	-1	-6
CCCCc1nnc(NC(=O)Cc2ccc(OC)c(S(=O)(=O)N3CCOCC3)c2)s1	-1	7	i	-4	-1
OCc1ccc(O)c2ncccc12	-92*	-12	·	-10	-88*
O=C(CSc1nc(-c2ccccc2)nc2ccc(F)cc12)Nc1cccc(C(=O)O)c1	-1	-50*	i	-1	-5
CN1C(=O)/C(=C/c2ccc(-c3ccccc3[N+](=O)[O-])o2)SC1=Nc1ccc(Cl)c(C(=O)O)c1	-2	-60*	i	-6	?
Cc1ccc(C)c(S(=O)(=O)c2nnn3c2nc(NC2CCCC2)c2sccc23)c1	·	·	·	-3	·
CC1=C(SCCC#N)S/C(=C2\SC(C)=C(SCCC#N)S2)S1	-5	·	i	4	-78*
Cc1ccc(C)c(NC(=S)c2ccccn2)c1	-67*	3	i	0	?
O=C(O)c1ccc(N=N/C(=N\Nc2ccc(C(=O)O)cc2)c2ccccc2)cc1	-22	-80*	i	-26	?
Cc1cc(C(=O)NCC(c2ccco2)N(C)C)no1 (stereo unspecified)	0	-2	i	-1	-1
O=C1c2ccccc2-c2nc3ccccc3nc21	-18	-1	i	-10	-21
CC(=O)c1cccc(NC(=O)C2=CC(c3ccc4c(c3)OCO4)=NS(=O)(=O)N2C)c1	-7	-2	i	4	-9
Cc1ccc(Cn2c(C(CO)Nc3nc(-c4ccc(Cl)c([N+](=O)[O-])c4)cs3)nc3ccccc32)cc1 (stereo unspecified)	-22	2	i	0	-14
CC(Sc1nnc(Nc2ccccc2)s1)C(=O)Nc1nc(-c2ccccc2)cs1 (stereo unspecified)	-7	-4	i	-7	-13
N#CCn1cnc2sc(-c3ccccc3)cc2c1=O	-29	-52*	i	6	-5
CCOc1ccc(Nc2n[nH]c(=S)s2)cc1	-7	-76*	i	1	-10
CCOC(=O)c1cnc(-n2[nH]c(C)cc2=O)[nH]c1=O	-92*	2	i	-2	-77*
Cc1ccc(CNC(=O)c2c(-c3ccc(Br)cc3)noc2C)o1	·	·	·	-3	·
Oc1c(Br)cc(/C=N/Nc2ccc(Cl)nn2)cc1Br	-8	-93*	i	8	-27
Cc1cc(C)c(Nc2cc(S(=O)(=O)O)c(N)c3c2C(=O)c2ccccc2C3=O)c(C)c1	-88*!	-61*	i	?	-68*
C[N+](C)(C)CCCNC(=O)c1ccc(/C=N/O)nc1	?	-2	i	8	-69*
CCCOCc1ccc(O)c2ncccc12	-94*	2	i	-19	-70*
CCONC(=O)Nc1ccccc1[N+](=O)[O-]	2	6	i	0	8
C=CCOc1ccc(-c2n[nH]c(=S)o2)cc1	3	-60*	i	-3	1
O=C(CSc1ccccc1)Nc1ccncc1	-3	5	-139%*	-5	2
CCn1c(C)c(C(C)=O)c(N2CCN(c3ccc(OC)cc3)CC2)nc1=S	-14	0	i	-7	0
CN1C(=O)C2(N=c3ccccc3=N2)c2ccccc21	?	-6	i	4	?
